Measurements from PubChem BioAssay (EPA / NIEHS).
Records with an inconclusive call do not appear. Active and inactive are the calls of the source. Rule for the calls, unless noted: active = hit-call score of the fitted dose curve at least 0.9, where 1 is the maximum; inactive = score below 0.9.

Assays:
[1] = CCTE_Mundy_HCI_Cortical_Synap_Neur_Matur_NeuriteSpotCountPerNeuron: CCTE's Synaptogenesis and Neurite Maturation Assay in rat cortical cells for Neurite Spot Count per Neuron Count, Mundy Lab (AID 2284215)
Outline: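 Read-out: neurite-associated synaptophysin puncta per neuron, imaged by high-content analysis after MAP2, synaptophysin and Hoechst staining. Rat primary cortical cultures, dosed DIV 7 through DIV 12; DMSO served as baseline.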

[2] = CCTE_Mundy_HCI_Cortical_Synap_Neur_Matur_SynapseCount: CCTE's Synaptogenesis and Neurite Maturation Assay in rat cortical cells for Synapse Count, Mundy Lab (AID 2284218)
Outline: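 Read-out: synapse number per neuron, automated high-content imaging of fixed cells immunostained for MAP2 and synaptophysin plus Hoechst nuclei. Rat primary cortical cultures, AraC at DIV 5, chemical dosing DIV 7–12. Positive-direction fit relative to DMSO.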

[3] = CCTE_Mundy_HCI_Cortical_Synap_Neur_Matur_NeuriteCount: CCTE's Synaptogenesis and Neurite Maturation Assay in rat cortical cells for Neurite Count, Mundy Lab (AID 2284222)
Outline: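 In this multiplexed morphology readout, rat primary cortical neurons are fixed at DIV 12 following dosing at DIV 7 and stained for MAP2, synaptophysin and nuclei. High-content image analysis yields neurite count.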

[4] = CCTE_Mundy_HCI_Cortical_Synap_Neur_Matur_CellBodySpotCount: CCTE's Synaptogenesis and Neurite Maturation Assay in rat cortical cells for Cell Body Spot Count, Mundy Lab (AID 2284223)
Outline: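 Read-out: cell body-associated synaptophysin puncta per neuron, imaged after MAP2, synaptophysin and Hoechst staining. Rat cortical cells, AraC DIV 5, chemical dosing DIV 7, fixation DIV 12. Activity fitted in positive direction relative to DMSO baseline.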

[5] = CCTE_Mundy_HCI_hNP1_Pro_ResponderAvgInten: CCTE's Proliferation Assay in human neuroprogenitor cells, Mundy Lab (AID 2284224; active = hit-call score of the fitted dose curve at least 0.9, where 1 is the maximum;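 note: human neural progenitor cells hNP1 derived from WA09 embryonic stem cells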)
Outline: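 Human neuroprogenitors (hNP1, WA09 lineage) receive test chemical after 40 to 44 hours of attachment. A four-hour BrdU pulse begins twenty hours later, followed by fixation and high content imaging; signal is referenced to DMSO controls.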

[6] = UKN2_HCS_IMR90_cell_viability: Viability Assessment in the University of Konstanz (UKN) Leist Lab Neural Crest Cell Migration Assay in human induced IMR90 Pluripotent Stem Cells (UKN2) (AID 2284233);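 note: viability of neural crest cells differentiated from IMR90 iPSC measured by calcein-AM fluorescence imaging; cells exposed to compound for 24 h after a 24 h migration phase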
Outline: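 cMINC format, iPSC-derived neural crest (IMR90); 24 h migration (EGF/FGF, N2-S), then 24 h toxicant. Calcein-AM/H-33342 stain 30 min; fluorescence intensity by HCS; DMSO-normalised, bidirectional fitting.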

[7] = CCTE_Mundy_HCI_Cortical_NOG_NeuronCount: CCTE's Neurite Outgrowth Assay in rat cortical cells for Neuron Count, Mundy Lab (AID 2284236; active = hit-call score of the fitted dose curve at least 0.9, where 1 is the maximum;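 note: neurons counted by imaging betaIII-tubulin and Hoechst stained cortical cells; cells exposed to compound for about 48 hours before fixation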)
Outline: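 Read-out: neuron number by high-content imaging of betaIII-tubulin (Alexa Fluor-488) and Hoechst-labelled rat primary cortical cells.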

[8] = CCTE_Mundy_HCI_Cortical_NOG_BPCount: CCTE's Neurite Outgrowth Assay in rat cortical cells for Branch Point Count, Mundy Lab (AID 2284237)
Outline: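 Measured 50.33 h after dosing, this morphology endpoint uses rat primary cortical cultures labelled for betaIII-tubulin. Branch points are quantified by high-content imaging, with DMSO as negative control and baseline.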

[9] = CCTE_Mundy_HCI_hNP1_Casp3_7: CCTE's Caspase-Glo 3/7 Assay in human neuroprogenitor cells for Apoptosis, Mundy Lab (AID 2284240)
Outline: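 Neuroepithelial-lineage stem cells from WA09 embryonic cells were treated with chemicals after 40–44 h of culture. Twenty-four hours later, caspase-3/7 activation was detected luminescently after a 30 min room-temperature reagent step, with DMSO as baseline.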

[10] = CCTE_Mundy_HCI_hNP1_CellTiter: CCTE's Cell Titer-Glo 2 Assay in human neuroprogenitor cells for Viability, Mundy Lab (AID 2284241; active = hit-call score of the fitted dose curve at least 0.9, where 1 is the maximum)
Outline: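 Measures ATP content in human neural progenitors derived from WA09 embryonic cells. Read-out at 26.5 hours after dosing, with DMSO serving as the negative control and baseline.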

[11] = CCTE_Mundy_HCI_Cortical_Synap_Neur_Matur_NeuronCount: CCTE's Synaptogenesis and Neurite Maturation Assay in rat cortical cells for Neuron Count, Mundy Lab (AID 2284242; active = hit-call score of the fitted dose curve at least 0.9, where 1 is the maximum)
Outline: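 Rat cortical cultures; AraC DIV 5; chemical dosing + media change DIV 7 to DIV 12 (288.33 h readout). Fix, Hoechst, anti-MAP2/anti-synaptophysin immunostain; HCI neuron count vs DMSO baseline.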

[12] = IUF_NPC2c_oligodendrocyte_migration_120hr: Leibniz Research Institute for Environmental Medicine (IUF) 120-hour Neural Progenitor Cell Migration Assay for Oligodendrocyte Migration (NPC2c) (AID 2284297);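 note: O4-positive oligodendrocyte migration distance divided by radial glia migration distance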
Outline: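 hNPC spheres (GW 16-19 cortex), PDL/laminin, DMEM/F12 3:1 + 1% N2, 37C. Dosing day 0–5, half feed day 3, DMSO ≤0.1%. Fixed 120 h; O4 ICC + Hoechst, HCI. Readout: mean oligodendrocyte distance from sphere edge / radial glia distance.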

[13] = IUF_NPC2a_radial_glia_migration_120hr: Leibniz Research Institute for Environmental Medicine (IUF) 120-hour Neural Progenitor Cell Migration Assay for Radial Glia Migration (NPC2a) (AID 2284298)
Outline: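 Hoechst-stained nuclei imaged at 120 h; algorithm maps sphere core by densest nuclei, sets migration edge at density threshold, gives radial glia migration distance (um) per well vs DMSO. hNPC spheres (0.3 mm), PDL/laminin, DMEM/F12 3:1 + 1% N2.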

[14] = IUF_NPC2a_radial_glia_migration_72hr: Leibniz Research Institute for Environmental Medicine (IUF) 72-hour Neural Progenitor Cell Migration Assay for Radial Glia Migration (NPC2a) (AID 2284299)
Outline: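 Readout: mean of four manual brightfield measurements of radial glia migration distance (um) at 72 h. hNPC spheres (0.3 mm) exposed to 7 compound concentrations plus solvent control on PDL/laminin, 37C, 5% CO2; activity fitted relative to DMSO.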

[15] = IUF_NPC2b_neuronal_migration_120hr: Leibniz Research Institute for Environmental Medicine (IUF) 120-hour Neural Progenitor Cell Migration Assay for Neuron Migration (NPC2b) (AID 2284300)
Outline: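 hNPC spheres, PDL/laminin, DMEM:F12 3:1 + 1% N2, 37C/5% CO2; 7 concentrations + solvent control (DMSO ≤0.1%), 5 d exposure, half-feed day 3. Fix 120 h, TUBB3 ICC, HCI: mean neuron migration distance ÷ glia distance.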

[16] = IUF_NPC3_neuronal_differentiation_120hr: Leibniz Research Institute for Environmental Medicine (IUF) 120-hour Neuronal Differentiation Assay (NPC3) (AID 2284301)
Outline: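 Neuronal differentiation of primary human neural progenitors measured by high-content imaging: percent TUBB3+ of Hoechst+ nuclei within migrated area at 120 h, seven-point serial dilution plus solvent control, gain or loss relative to DMSO.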

[17] = IUF_NPC4_neurite_length_120hr: Leibniz Research Institute for Environmental Medicine (IUF) 120-hour Neuronal Morphology Assay for Neurite Length (NPC4) (AID 2284302)
Outline: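 Neurons from differentiating human fetal neural progenitor spheres are scored for average neurite length after five days of compound exposure. Fitting uses DMSO as negative control.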

[18] = IUF_NPC5_oligodendrocyte_differentiation_120hr: Leibniz Research Institute for Environmental Medicine (IUF) 120-hour Oligodendrocyte Differentiation Assay (NPC5) (AID 2284304; active = hit-call score of the fitted dose curve at least 0.9, where 1 is the maximum;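 note: primary human fetal neural progenitor spheres plated to migrate and differentiate; share of O4-positive cells among Hoechst nuclei found by CNN image analysis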)
Outline: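 hNPC spheres, fetal cortex GW 16-19; PDL/laminin, DMEM:F12 3:1 + 1% N2, 37C/5% CO2; 7 concentrations + solvent control, 5 d exposure, half-change day 3. Readout: %O4+ of Hoechst+ nuclei in migration area, CNN classification; DMSO baseline.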

[19] = IUF_NPC4_neurite_area_120hr: Leibniz Research Institute for Environmental Medicine (IUF) 120-hour Neuronal Morphology Assay for Neurite Area (NPC4) (AID 2284305; active = hit-call score of the fitted dose curve at least 0.9, where 1 is the maximum)
Outline: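 Endpoint at 120 h: automated imaging of TUBB3/Hoechst-stained differentiating human neural progenitor spheres, neurite area per neuron from skeletonization. DMSO solvent control, not above 0.1%, set the baseline; medium was half-replaced on day 3.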

[20] = IUF_NPC2-5_cytotoxicity_72hr: Cytotoxicity Assessment at 72 hours in the Leibniz Research Institute for Environmental Medicine (IUF) Neural Progenitor Cell Migration and Differentiation Assay for Cytotoxicity (NPC2-5) (AID 2284306; active = hit-call score of the fitted dose curve at least 0.9, where 1 is the maximum;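 note: LDH release into supernatant measured by resorufin fluorescence marking membrane damage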)
Outline: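 Primary human neural progenitor spheres migrate and differentiate on laminin. Compound is present from the start of differentiation, with DMSO kept at or below 0.1%. At 72 h, supernatant LDH is quantified fluorometrically, with values fitted in the positive direction.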

[21] = IUF_NPC2-5_cell_number_120hr: Cell Number Assessment at 120 hours in the Leibniz Research Institute for Environmental Medicine (IUF) Neural Progenitor Cell Migration and Differentiation Assay (NPC2-5) (AID 2284308);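 note: count of Hoechst-stained nuclei in migration zone around plated human neural progenitor spheres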
Outline: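 Hoechst-stained nuclei within the migration area were counted by automated high content imaging after 120 h. Single hNPC spheres differentiated on poly-D-lysine/laminin in DMEM/F12 (3:1) with 1% N2, compound present throughout, DMSO ≤0.1%.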

[22] = IUF_NPC2-5_viability_120hr: Viability Assessment at 120 hours in the Leibniz Research Institute for Environmental Medicine (IUF) Neural Progenitor Cell Migration and Differentiation Assay (NPC2-5) (AID 2284312)
Outline: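 Human fetal (GW 16-19) neural progenitor spheres of 0.3 mm were plated on poly-D-lysine/laminin in N2 differentiation medium and exposed from day 0 for 120 h, with half-medium refresh at day 3. Viability was read as alamar blue resazurin-to-resorufin fluorescence against DMSO.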

[23] = CCTE_Mundy_HCI_iCellGluta_NOG_NeuriteLength: CCTE's Neurite Outgrowth Assay in iCellGluta cells for Neurite Length, Mundy Lab (AID 2284318; active = hit-call score of the fitted dose curve at least 0.9, where 1 is the maximum)
Outline: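 Automated high-content imaging of betaIII-tubulin (Alexa Fluor-488) and Hoechst-stained cells gave neurite length, normalized to the DMSO baseline.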

[24] = IUF_NPC1_cytotoxicity_72hr: Cytotoxicity Assessment at 72 hours in the Leibniz Research Institute for Environmental Medicine (IUF) Neural Progenitor Cell Proliferation Assay (NPC1) (AID 2284332; active = hit-call score of the fitted dose curve at least 0.9, where 1 is the maximum;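 note: rising LDH signal means more cytotoxicity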)
Outline: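 LDH in supernatant, resazurin→resorufin fluorescence (RFU), 72 h exposure, no re-dosing. Cells: primary hNPC spheres, one per well, EGF+FGF medium, 37C/5% CO2, pH 7.2-7.6. Fit: positive direction vs baseline and dynamic range.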

[25] = CCTE_Mundy_HCI_iCellGluta_NOG_NeuronCount: CCTE's Neurite Outgrowth Assay in iCellGluta cells for Neuron Count, Mundy Lab (AID 2284340; active = hit-call score of the fitted dose curve at least 0.9, where 1 is the maximum;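 note: cells fixed about 48 h after compound addition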)
Outline: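 Neuron count read by automated high-content imaging of Hoechst 33342 and betaIII-tubulin/Alexa Fluor-488 labelling in human iPSC glutamatergic neurons. Activity fitted relative to DMSO.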

[26] = CCTE_Mundy_HCI_iCellGluta_NOG_NeuriteCount: CCTE's Neurite Outgrowth Assay in iCellGluta cells for Neurite Count, Mundy Lab (AID 2284342; active = hit-call score of the fitted dose curve at least 0.9, where 1 is the maximum;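 note: chemical exposure about 48 hours starting 2 hours after plating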)

Measured: outcome

CCCCCC=C(C)C(CC)CCO (stereo unspecified)
inactive: all assays above
